SW480 rerep: induces DNA re-replication in SW480 colon adenocarcinoma cells. Potency, µM (doses to about 46.1 µM), most hits filed as activators. actives 1.8% (n = 340,000). AID 624297. SW480 DNA re-replication, Hoechst DNA content imaging, 48 h; also: nearly all actives have a fitted effect of over 55% in size
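Image-based DNA-content assay: after two days of treatment, nuclei were labelled with the DNA dye Hoechst and imaged, and hits were compounds raising the count of nuclei showing high fluorescence intensity.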
MCF10A rereplic: DNA re-replication induction in MCF 10a cells; MCF 10A DNA re-replication, Hoechst nuclear intensity, 48 h; Potency, µM (series often up to 46.1 µM), most hits filed as activators; actives 2.9% (n = 350,000); also: nearly all actives have a fitted effect of over 50% in size
KB-V1 cytotox: KB-V1 MDR subline cytotoxicity | KB-V1 MDR cells viability, CellTiter-Glo, 72 h | Potency, µM (highest dose often 46.1 µM), most hits filed as cytotoxic | actives 3.4% (n = 400,000); also: nearly all actives have a fitted effect of over 60% in size
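Cells of the MDR subline KB-V1 are plated, dosed with compound at multiple concentrations, and incubated 72 h at 37 degrees C; CellTiter-Glo is then added and luminescence read after 10 min.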
ELG1 DNA repair: inhibitors of ELG1-dependent DNA repair in HEK293T cells; Potency, µM (top dose mostly 46.1 µM), most hits filed as inhibitors; HEK293T ELG1-luciferase reporter, luminescence, 16 h; DNA damage induced by 5-fluorouridine; actives 2.3% (n = 330,000); also: nearly all actives have a fitted effect of over 55% in size
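Reporter activity after DNA damage by 5-fluorouridine is monitored. Compound-treated cells incubate 16 hr at 37 °C, then ONE-Glo is added for 30 min before luminescence reading.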
KB-3-1 cytotox: KB-3-1 parental cell cytotoxicity | KB-3-1 viability, CellTiter-Glo ATP luminescence, 72 h | Potency, µM (doses to about 46.1 µM), usual class: cytotoxic | actives 1.4% (n = 400,000); also: nearly all actives have a fitted effect of over 60% in size
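Parental KB-3-1 adenocarcinoma cells in phenol-red-free DMEM with 10% FBS were pin-treated with compounds at several concentrations, incubated 72 h at 37 °C, and viability read by CellTiter-Glo luminescence; concentration-effect curves were fitted after normalization.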
Each line names hits and unclear results; the compound was inactive in the other large screens. Only some compounds are listed: those with a hit (about 8.1% of all), similar ones and a draw of the others. Calls follow the shape of the dose curve; as a rule, active = well fitted curve in the direction sought with a large enough effect; inconclusive = small, poorly fitted or top-dose-only effect, or another doubt; inactive = no such curve, though single readings can be large; an effect the other way counts as inactive or inconclusive.

CCN(CC(=O)Nc1cc(Cl)ccc1-n1cncn1)Cc1nc2ccccc2c(=O)[nH]1	ELG1 DNA repair 8.2µM (no result: KB-V1 cytotox, KB-3-1 cytotox)
CC(=O)c1c(C)n([O-])c2cc(F)c(F)cc2[n+]1=O	SW480 rerep inconclusive, MCF10A rereplic inconclusive, KB-V1 cytotox inconclusive, ELG1 DNA repair inconclusive, KB-3-1 cytotox 16µM
O=C(Nc1nc(-c2cccs2)cs1)c1ccc(Cl)cc1	MCF10A rereplic inconclusive, KB-V1 cytotox 20.6µM, KB-3-1 cytotox inconclusive
CCN1C(=O)CSC1=Nc1ccc(C(=O)OC)cc1	none (no result: SW480 rerep, MCF10A rereplic, ELG1 DNA repair)
COc1ccc(C(=O)Nn2c(SCC(=O)NCc3ccco3)nc3ccccc3c2=O)cc1	KB-V1 cytotox inconclusive, ELG1 DNA repair inconclusive, KB-3-1 cytotox inconclusive
COCCn1c(SCC(=O)c2c[nH]c3ccccc23)nnc1-c1ccncc1	none
O=[N+]([O-])c1ccc(Cl)c(/C=N/n2c(COc3ccccc3)n[nH]c2=S)c1	SW480 rerep inconclusive, MCF10A rereplic inconclusive, KB-V1 cytotox 16µM
CN(C(=O)c1cccc(NC(=O)Cc2cccc(NC(=O)C3CCN(C(=O)C4CCCCC4)CC3)c2)c1)C1CCC1	MCF10A rereplic 1.16µM (no result: ELG1 DNA repair)
Cc1cc(Nc2ccccc2)c2c([N+](=O)[O-])c(C)cc(C)c2n1	KB-V1 cytotox 20.6µM, KB-3-1 cytotox inconclusive
COc1ccc(CCN2CC(C(=O)N(C)CCc3cn[nH]c3)CCC2=O)cc1 (stereo not given)	none
CN(CC(=O)Nc1ccc(Cl)c(C(F)(F)F)c1)C(=O)c1cccc2cccnc12	KB-V1 cytotox 18µM
COc1ccc(-c2cc(OC(=O)c3cccc(Cl)c3)c3c(C)oc(C)c3c(=O)c2)cc1	none (no result: SW480 rerep, MCF10A rereplic, ELG1 DNA repair)
COc1ccc(NC(=O)c2cc([N+](=O)[O-])ccc2O)cc1	MCF10A rereplic inconclusive, KB-V1 cytotox inconclusive, ELG1 DNA repair inconclusive, KB-3-1 cytotox 18µM
COC(=O)c1cn(C(=O)c2ccc(OC)c(OC)c2)c2ccccc12	none
CCOC(=O)c1c[nH]c2c([N+](=O)[O-])cc(OC)cc2c1=O	SW480 rerep 16.4µM (no result: ELG1 DNA repair)
CC(C)OCCCn1c(=NC(=O)c2ccncc2)c(C#N)cc2c(=O)n3ccccc3nc21	none
Cn1ccc(NC(=O)c2ccc(Cl)cc2)n1	ELG1 DNA repair inconclusive
CCc1cc(-c2nnn(CCC3COCCO3)c2C(C)(C)O)ccc1-c1cn(CCc2c[nH]c3ccccc23)nn1 (stereo not given)	none (no result: SW480 rerep, MCF10A rereplic, ELG1 DNA repair)
Cc1ccc(C)c(S(=O)(=O)N2CCN(C(=O)c3ccc(OCc4c(C)noc4C)cc3)CC2)c1	KB-V1 cytotox inconclusive, ELG1 DNA repair 16µM
CC(C)(C)C(=O)OCc1ccc(C2=CC(=O)CC(C)(C)C2=O)cc1	none (no result: SW480 rerep, MCF10A rereplic, ELG1 DNA repair)
Clc1cccc(-c2ccc(/C=N/n3cnnc3)o2)c1Cl	KB-V1 cytotox 1.6µM, KB-3-1 cytotox 6.5µM
CCOC(=O)CNc1ccc(C(=O)OCC)cc1[N+](=O)[O-]	none
CC(=O)NC(CCS(C)(=O)=O)C(=O)Nc1cc(Cl)ccc1Cl (stereo not given)	none
COC(=O)c1sccc1NC(=O)Cn1nnc(-c2ccc(C)cc2)n1	KB-V1 cytotox 21µM
COc1ccc2c(c1)CCc1c(C(=O)Nc3c(C)nn(Cc4ccccc4Cl)c3C)noc1-2	none (no result: SW480 rerep, MCF10A rereplic, ELG1 DNA repair)
Cc1ccc(CC(=O)Nc2nncs2)cc1	none
COc1ccc(-n2c(=O)c3ccccc3n(CC(=O)NCCc3ccc(OC)c(OC)c3)c2=O)cc1	KB-V1 cytotox inconclusive (no result: SW480 rerep, MCF10A rereplic, ELG1 DNA repair)
O=C(CSc1ccc2ccccc2n1)N1CCC(c2noc3ccc(F)cc23)CC1	MCF10A rereplic inconclusive, KB-V1 cytotox 9.2µM, ELG1 DNA repair inconclusive
CN1/C(=C\C=[N+](C)c2ccccc2)C(C)(C)c2ccccc21	ELG1 DNA repair inconclusive, KB-3-1 cytotox 3.26µM
Cc1ccc(-c2[nH]ncc2/C=C(\C#N)C(=O)NC2CCCCC2)cc1	MCF10A rereplic inconclusive, ELG1 DNA repair 9.2µM
CCc1ccc(-c2nc(CN3CCC(C(=O)NCc4ccco4)CC3)c(C)o2)cc1	MCF10A rereplic inconclusive, KB-V1 cytotox 9.2µM, KB-3-1 cytotox inconclusive
OC(COC(c1ccc(F)cc1)c1ccc(F)cc1)CN1CCc2ccccc2C1 (stereo not given)	SW480 rerep inconclusive, MCF10A rereplic inconclusive, KB-V1 cytotox 16µM
Cc1nn(-c2nc3ccccc3n2Cc2ccccc2)c2c1C(=O)CC(C)(C)C2	KB-V1 cytotox 21µM, KB-3-1 cytotox inconclusive (no result: ELG1 DNA repair)
COc1cccc(N2CCN(C(=O)c3cn(Cc4ccccc4)nc3-c3cccnc3)CC2)c1	SW480 rerep 4.11µM, MCF10A rereplic 5.17µM, KB-V1 cytotox inconclusive, KB-3-1 cytotox 1.84µM
O=c1[nH]cc(CCCc2ccccc2)c(=O)[nH]1	none (no result: SW480 rerep, MCF10A rereplic, ELG1 DNA repair)
CCc1nc2ccc(C(=O)NCCCN(C)C)cn2c1N(CC)CCOC	none (no result: SW480 rerep, MCF10A rereplic, ELG1 DNA repair)
O=C(C[n+]1cccc(C(=O)N/N=C/c2cccc([N+](=O)[O-])c2)c1)c1ccccc1	none
CCCn1c(SCC(=O)N(C2CCCCC2)C2CCS(=O)(=O)C2)n[nH]c1=O (stereo not given)	none
Cc1ccc(N=c2c([N+](=O)[O-])nn(-c3ccccc3)n2O)c(C)c1	SW480 rerep inconclusive, MCF10A rereplic 10µM, ELG1 DNA repair inconclusive, KB-3-1 cytotox inconclusive
C[C@@H](NC(=O)c1[nH]cnc1C(=O)Nc1ccc(Cl)cc1)c1ccccc1	KB-V1 cytotox inconclusive, ELG1 DNA repair inconclusive, KB-3-1 cytotox inconclusive
CCn1c(CNc2ccc(OC)cc2)nnc1SCC(=O)Nc1ccc(F)cc1	KB-V1 cytotox 21µM
Cc1ccc(C(O)c2ncc(-c3ccccc3)[nH]2)c(C)c1 (stereo not given)	none (no result: SW480 rerep, MCF10A rereplic, ELG1 DNA repair)
C[C@H](CO)N1C[C@H](C)[C@H](CN(C)S(=O)(=O)c2cccs2)Oc2ccc(NC(=O)Nc3ccc4c(c3)OCO4)cc2CC1=O	SW480 rerep 16µM, MCF10A rereplic inconclusive, KB-V1 cytotox inconclusive, ELG1 DNA repair inconclusive, KB-3-1 cytotox inconclusive
C=C(c1ccc2ccccc2n1)c1cccs1	KB-3-1 cytotox 12µM (no result: SW480 rerep, MCF10A rereplic, ELG1 DNA repair)
CC(=O)Nc1ccc(NC(=O)c2ccc(-c3c(C)noc3C)c3ccoc23)cc1	none (no result: SW480 rerep, MCF10A rereplic, ELG1 DNA repair)
